High-throughput results as filed in PubChem BioAssay.
Shown are actives, neighbours in structure and some others; about 14% of the full set was active somewhere.
Pf growth 48h – inhibits P. falciparum growth in the first generation, 48 h | P. falciparum luciferase growth in erythrocytes, 48 h | Potency, µM (highest dose often 28.7 µM), without a hit: at the highest dose activity change, negative = inhibition, usual class: inhibitors | hit rate 5.9% among 310,000 | AID 504832; also: potency is read from the fitted curve at half-maximal effect
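In quantitative HTS format, infected erythrocytes bearing luciferase-reporter parasites were treated for a single generation at 37 C. Luminescence after adding detection reagent served as the growth measure.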
Pf growth 96h – P. falciparum growth inhibition at 96 hours. AID 504834. hit rate 6.9% among 320,000. P. falciparum luciferase reporter growth, 96 h. Potency, µM (series often up to 28.7 µM), for the others: at the top dose activity change, negative = inhibition, most hits filed as inhibitors; also: potency is read from the fitted curve at half-maximal effect
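96 h incubation, 37 C, 5% CO2, of luciferase-reporter P. falciparum-infected RBCs (2% hematocrit, 0.05% parasitemia final) with test compounds; endpoint luminescence.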
HCMV inh – blocks human cytomegalovirus replication | HFF cells, HCMV-luciferase reporter, 72 h; stronger effect = lower value | activity change, negative = inhibition, % at 57.5 µM | hit rate 4.5% among 410,000; in the data active = activity change below about -60%; inconclusive = no clear call, values can overlap the other calls; inactive = above about -39%
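Screen run at 2 compound doses on HFFs infected with reporter HCMV, MOI 1 PFU/cell. Luciferase activity from cell lysates at 72 h post infection gave inhibition relative to buffer-only and Salinomycin wells.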
Sm TGR block – S. mansoni TGR enzyme inhibition | Q962Y6 | purified TGR, DTNB reduction, TNB absorbance 405 nm | Potency, µM (titrated, usually from 114 µM), for inactives: top-dose activity change, negative = inhibition, most hits filed as inhibitors | hit rate 3% among 360,000 | AID 485364; also: potency is read from the fitted curve at half-maximal effect; nearly all actives have a fitted effect of over 60% in size
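TGR 20 nM + NADPH 100 uM (dispensed conc.), cpd preinc 15 min RT; start with NADPH (500 uM addition) then DTNB (15 mM addition). Kinetic TNB absorbance, 405 nm filter. Four-parameter Hill fit across titration.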
Giardia FBPA inh – Giardia lamblia aldolase inhibition | hit rate 0.71% among 290,000 | AID 2451 | A8B2U2 | Potency, µM (series often up to 59.6 µM), for inactives: top-dose activity, negative = inhibition, hits mostly inhibitors | purified Giardia FBPA; also: potency is read from the fitted curve at half-maximal effect; nearly all actives have a fitted effect of over 55% in size
Target sequence (A8B2U2 whole entry, looked up): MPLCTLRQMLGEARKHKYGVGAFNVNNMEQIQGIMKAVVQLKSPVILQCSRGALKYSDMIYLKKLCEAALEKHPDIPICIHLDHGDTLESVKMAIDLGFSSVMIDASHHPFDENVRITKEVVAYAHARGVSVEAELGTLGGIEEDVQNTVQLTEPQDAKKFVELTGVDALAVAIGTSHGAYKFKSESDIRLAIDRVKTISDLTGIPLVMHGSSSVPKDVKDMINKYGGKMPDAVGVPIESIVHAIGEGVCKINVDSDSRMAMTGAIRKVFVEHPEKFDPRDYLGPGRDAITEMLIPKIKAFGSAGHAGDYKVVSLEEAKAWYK
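Giardia FBPA (40 nM reagent) was preincubated 10 min at RT with compound (up to 57.5 uM final), then substrate plus GAPDH/TPI/NAD/arsenate coupling system with diaphorase/resazurin was added; resorufin fluorescence (525/598 nm) was read after 20 min.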
The depositor's hits bear a star; ? = inconclusive; nt = no result given; [ ] = dose if it differs, or a comment. Unless noted, calls follow the shape of the dose curve; as a rule, active = well fitted curve in the direction sought with a large enough effect; inconclusive = small, poorly fitted or top-dose-only effect, or another doubt; inactive = no such curve, though single readings can be large; an effect the other way counts as inactive or inconclusive. % is scaled to controls: 0 for no effect and ±100 for the full control effect.

SMILES	Pf growth 48h	Pf growth 96h	HCMV inh	Sm TGR block	Giardia FBPA inh
CC(C)(C)OC(=O)N1CCC(C(=O)N2CCCCCC2)CC1	1%	12µM*	14	-3%	3%
CCCNC(=O)C1(C)CCN(Cc2ccc3ccccc3c2Br)C1 (centres undefined)	nt	nt	-4	nt	nt
COc1ccccc1Nc1nc(-c2c(C)[nH]c3ccccc23)cs1	5.2µM*	2.3µM*	31	-3%	-17%
CC(=O)c1ccc(C(=O)N2CCc3c([nH]c4ccccc34)C2c2ccccn2)s1 (centres undefined)	?	?	10	0%	0%
Cc1ccc(C(=O)NCc2ccc3c(c2)OCO3)o1	39%	-13%	20	8%	-4%
Cc1ccc(C2=CC(c3ccc(N(C)C)cc3)n3nnnc3N2)cc1 (centres undefined)	nt	-3%	-76*	?	-11%
CCC(CO)Oc1cc(NCc2ccc(C)cc2)c2ncn(C(C)C)c2c1 (centres undefined)	nt	nt	7	nt	nt
Cc1ccc(NC(=O)C2CCN(S(=O)(=O)c3c(C)noc3/C=C/c3ccco3)CC2)nc1	-11%	?	-94*	-12%	7%
COc1ccc([C@]23Cc4cc(OC)c(OC)cc4C(O2)C2=C(CC(C)(C)CC2=O)O3)cc1	?	?	nt	0%[22.9 µM]	8%[12.9 µM]
CCCSC1=C(C#N)C(c2cccs2)C(C(=O)Nc2ccccc2)=C(C)N1 (centres undefined)	8.3µM*	10%	?	35µM*	-1%
COc1cc2c(cc1OC)CN(C(=O)c1cc(S(=O)(=O)N3CCOCC3)c(Cl)cc1Cl)CC2	?	5.2µM*	nt	0%	nt
O=C(Nc1cccc(Br)c1)c1ccc(CN2CCc3ccccc3C2)cc1	-9%	9.3µM*	-28	0%	-4%
Oc1ccc(C=NNc2ccccn2)c(O)c1	nt	nt	-99*	nt	nt
CN(C)CCN(C(=O)c1ccc(C(=O)c2ccccc2)cc1)c1nc2cc3c(cc2s1)OCO3	13%	12%	50	-16%	nt
NC(=S)Nc1cccc2cnccc12	10%	9%	-6	9%	-30%
CC(C)(C)c1nc(SCC(=O)NNC(=O)c2ccccc2)c2ccccc2n1	-15%	9%	-63*	-1%	2%
COc1ccc(/C=N/N(C)C2=NCCN2)c(OC)c1OC	0%	9%	12	3%	5%
Cn1c(=O)[nH]c2c(cnn2C)c1=O	nt	nt	-98*	nt	nt
CCN1Cc2c(/C=C/c3ccccc3)nc3ccc(OC)cc3c2N(c2cccc(Cl)c2)C1	2.1µM*	3.3µM*	-102*	40µM*	0%
COc1ccc(C2=CC(c3ccc(F)cc3)n3nnnc3N2)cc1 (centres undefined)	nt	?	2	7%[11.4 µM]	-9%
CCC(C)NC(=O)c1ccccc1NC(=O)Nc1ccccc1 (centres undefined)	40%	41%	-7	6%	-3%
COc1ccc(-c2ccc(/C=C(\NC(=O)c3ccccc3)C(=O)N3CCOCC3)o2)cc1	13µM*	68%	-63*	0%[57.1 µM]	3%
NC(=O)c1ccc(N2CCCCCC2)c([N+](=O)[O-])c1	27%	?	-60*	3%	4%
O=C(NCc1ccc(F)cc1)c1ccccc1OCc1ccccc1	?	?	-63*	-2%	-4%
COc1cccc(C(=O)NC(Cc2ccccc2)c2ccc3c(c2)OCCCO3)c1 (centres undefined)	nt	3.3µM*	11	-19%	-7%
SMILES	Pf growth 48h	Pf growth 96h	HCMV inh	Sm TGR block	Giardia FBPA inh
O=C(CN1CCCc2ccccc21)N/N=C/c1ccccc1	-4%	-9%	17	0%	-9%
Cc1ccc(NC(=S)N2CCC(c3nc4ccccc4s3)CC2)cc1C	4%	99%	-90*	0%	-2%
Cc1cc(C)cc(NC(=O)c2ccc(Cn3nc(C)c(Cl)c3C)o2)c1	?	?	-4	?	-5%
O=C(Nc1nc2ccccc2c(=O)s1)c1ccco1	2.1µM*	2%	54	?	-1%
COc1ccc(-n2c(SCC(=O)O)nc3sc4c(c3c2=O)CCC4)cc1	-4%	?	-17	nt	12%
Cc1cc(C(=O)Nc2ccc(Nc3ccccc3)cc2)ccc1[N+](=O)[O-]	-26%	12µM*	-21	-1%	-16%
CC(=O)N1CCc2cc(S(=O)(=O)CCC(=O)NCc3ccc(C)o3)ccc21	16%	10%	6	11µM*	-14%
COc1cc([C@H]2c3cc4c(cc3[C@@H](O)[C@@H]3COC(=O)[C@H]23)OCO4)cc(OC)c1OC	nt	nt	nt	nt	-2%[21.7 µM]
CCc1cc(=O)oc2c3c(cc(OCC(=O)NCc4ccncc4)c12)OC(C)(C)CC3	10µM*	?	2	6%	12%
COc1cccc(C(=O)C2CN(c3ccccc3)CC2c2ccc(Cl)cc2)c1 (centres undefined)	10µM*	10µM*	-28	-7%	1%
O=C(NC1CCCN(Cc2ccc(Cl)cc2)C1)c1ccoc1 (centres undefined)	8%	?	1	-11%	nt
Cc1cccc(S(=O)(=O)NC(=O)C2(C)CCN2C(=O)c2ccccc2)c1 (centres undefined)	nt	nt	36	nt	nt
Cc1cc2oc(C(=O)Nc3ccc(S(=O)(=O)N4CCCC(C)C4)cc3)cc(=O)c2cc1Cl (centres undefined)	13µM*	?	-18	-1%	4%
Cc1cc(N/N=C/c2ccc(Cl)cc2)nc(NCc2ccccc2)n1	1µM*	0.74µM*	-13	1%	2%
O=C(Cn1c(=O)n(Cc2ccc(F)cc2)c(=O)c2sc3ccccc3c21)NCc1ccccc1Cl	nt	nt	-8	22%	nt
Cc1ccccc1NC(=O)c1sc2nc3c(c(-c4ccco4)c2c1N)CCC3	?	?	-12	0%	-15%
COCC(=O)N1CCc2nc(-c3ccc(OC)cc3C)c3c(c2C1)CO[C@@H](c1ccccc1)C3	nt	nt	nt	nt	4%[12.9 µM]
COC(=O)CSc1nc(SC)nc2c1sc1nc(-c3ccco3)c3c(c12)CC(C)(C)OC3	nt	nt	-26	nt	nt
CN(C)Cc1ccccc1-c1nc(N(C)Cc2ccco2)c2ccccc2n1	nt	nt	nt	nt	-5%
Cn1c(=O)cc(SCC(=O)NCC2COc3ccccc3O2)c2ccccc21 (centres undefined)	4%	2.9µM*	21	2%	-3%
CCCCC1(C)NC(=O)c2c(C)sc(C(=O)OCC)c2N1 (centres undefined)	?	8.3µM*	3	0%	1%
CCN(CC)c1cc(C)c2cc(NC(=O)c3cccc(OC)c3)ccc2n1	nt	nt	-71*	-1%	nt
